# Test results taken from PubChem BioAssay (Tox21).
# Inconclusive results are not listed. A number with no mark means an inactive call. Calls come from the whole dose curve; as a rule, active = well fitted cell-killing curve with a large enough effect in the repeat runs; inconclusive = weak or mixed curves, or effect the other way; inactive = flat fitted curve, though single readings scatter.
# Assay: Human pregnane X receptor (PXR) small molecule agonists, qHTS cell viability counter screen (AID 1346977); note: nearly all actives have a fitted effect of over 50% in size
# Settings: PXR-Luc HepG2 viability, CellTiter-Fluor, 24 h; series mostly up to 92.4 µM; activity change, negative = cytotoxicity: at the top concentration
# Text: U.S. Tox21 Program National Center for Advancing Translational Sciences [NCATS] NIH Chemical Genomics Center [NCGC] U.S. Environmental Protection Agency [EPA] National Institutes of Environmental Health Sciences [NIEHS] National Toxicology Program [NTP] U.S. Food and Drug Administration [FDA] Tox21 Assay Overview: The human pregnane X receptor (hPXR) regulates the expression of several drug metabolizing enzymes and induction of these proteins is a major mechanism for developing drug resistance in cancer. One such key enzyme catalyzing the drug metabolism is cytochrome P450 3A4 (CYP3A4). Changes in CYP3A4 expression affect drug metabolism, thereby reducing the therapeutic efficacy and altering toxicological response to a drug and which finally causes adverse drug interaction. To screen Tox21 libraries for compounds that activate hPXR-mediated CYP3A4 gene expression, PXR-Luc HepG2 cells were used. Also cytotoxicity of the compounds was tested in parallel by measuring the cell viability using CellTiter-Fluor assay system in the same wells.
# Tox21 Assay Protocol Summary: PXR-Luc HepG2 cells were dispensed at 2,000 per well in 5uL of assay medium containing 5% charcoal-stripped FBS into white solid bottom 1536-well plates (Corning Life Sciences, Corning, NY) using a Multidrop Combi (Thermo Scientific, Waltham, MA) dispenser. The assay plates were incubated at 37 C and 5% CO2 for 5hr, and then 23nL of compounds dissolved in DMSO and positive control were transferred using a Pintool station (Wako, San Diego, CA). The assay plates were incubated at 37C and 5% CO2 for 24hr. For cytotoxicity read, after 23hr incubation at 37C, 1uL CellTiter-Fluor reagent (Promega Corporation, Madison, WI) was added to each well of the assay plates using Flying Reagent Dispenser (FRD, Aurora Discovery, San Diego, CA). After 1hr incubation at 37C and 5% CO2, the fluorescence signal was quantified using a ViewLux plate reader (PerkinElmer, Shelton, CT).
# % is set by controls: 0 for no effect and ±100 for the full control effect.
row,SMILES,"activity change, negative = cytotoxicity"
1,CCCCCC/C=C/C(=O)OC,0.156%
2,CCCC(=O)Nc1ccc(OCC(O)CNC(C)C)c(C(C)=O)c1 (stereo not given),11.1% [at 42.5 µM]
3,ONc1ccccc1,-0.419%
4,CCOC(CN1CCN(CC(C)C(=O)c2ccccc2)CC1)c1ccccc1 (stereo not given),-0.628% [at 19 µM]
5,CCCCCCCCCOC(=O)CCCCC(=O)OCCCCCCC,-2.84%
6,Cc1ccnc(N)c1,-12.8%
7,C=C(C)C1CC=C(C)C(=O)C1 (stereo not given),-9.33%
8,CC1=C(C(=O)O)N2C(=O)[C@@H](NC(=O)[C@H](N)C3=CCC=CC3)[C@H]2SC1,11.3% [at 42.5 µM]
9,Cc1cccc(Cl)c1,15%
10,C/C(CC(C)C)=N\O,-1.21%
11,CC(=O)O[Si](C)(OC(C)=O)OC(C)=O,4.68%
12,Cn1c(=O)c2c(ncn2CCO)n(C)c1=O,-3.06% [at 42.5 µM]
13,CC(=O)O[C@@H]1CC2CCC1(C)C2(C)C (stereo not given in full),-3.93%
14,COc1ccc2c(c1)c1c3n2CCN(C)C3=NCC1,1.98% [at 42.5 µM]
15,CC(CO)(CO)CO,-4.18%
16,c1ccc2cnccc2c1,-0.442%
17,C=Cc1ccc(C(C)(C)C)cc1,0.421%
18,O=[N+]([O-])c1c(Cl)cc(Cl)cc1Cl,7.93%
19,CCC(C)OC(C)CC (stereo not given),4.05%
20,CCNC(=O)NCc1cccc(Cl)c1,8.35% [at 42.5 µM]

row,SMILES,"activity change, negative = cytotoxicity"
1,O=Cc1cc2ccccc2o1,-2.52%
2,Cc1ccc(C(=O)O)cc1[N+](=O)[O-],16.4%
3,CCN(CC)CCN,2.28% [at 42.5 µM]
4,O=C1CCCCO1,6.8%
5,CCO,1.48%
6,Nc1nc(-c2ccccc2)c(Br)c(=O)[nH]1,-0.349% [at 42.5 µM]
7,[O]=[Mo](=[O])=[O],1.91% [at 19 µM]
8,O=C1NC(c2ccccc2)(c2ccccc2)C(=O)N1COP(=O)(O)O,-0.0334% [at 42.5 µM]
9,CC(=O)OC1CCCCC1C(C)(C)C (stereo not given),-0.513%
10,COC(=O)/C=C\C(=O)O,25.8%
11,CC(=O)CC(=O)Nc1ccc(C)cc1C,0.0708%
12,CNCCS(=O)(=O)O,-0.184%
13,CC(C)COC(=O)c1ccccc1,8.11%
14,CC1(C)Cc2cccc(N)c2O1,17.8%
15,CO[C@@]1(NC(=O)Cc2cccs2)C(=O)N2C(C(=O)O)=C(COC(N)=O)CS[C@@H]21,11% [at 42.5 µM]
16,CSc1cnccn1,9.28%
17,CCC(C)C(C)=O (stereo not given),-0.466%
18,CCc1occc(=O)c1O,-0.66%
19,OC1OCCOC1O (stereo not given),-1.62%
20,CCCCCc1cccc(=O)o1,-7.61%
